Measurements as given in PubChem BioAssay (Tox21).
Records with an inconclusive call do not appear. Calls of active or inactive are those of the source. Unless noted, calls follow the shape of the dose curve; as a rule, active = well fitted curve in the direction sought with a large enough effect in the repeat runs; inconclusive = weak or mixed curves; inactive = no such curve, though single readings can be large; an effect the other way counts as inactive or inconclusive.

Columns and labels:
[1] = A CellTox Green Cytotoxicity Assay to monitor cytotoxicity in HEK293 cells - 32 hour (AID 1224881); also: nearly all actives have a fitted effect of over 40% in size
Procedure, shortened: (§1)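 Homogeneous no-lysis format: HEK293 cell suspension mixed with CellTox Green reagent, seeded, incubated 5 h at 37 C/5% CO2, then dosed by pintool with compound in DMSO.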

[2] = A CellTox Green Cytotoxicity Assay to monitor cytotoxicity in HepG2 cells - 0 hour (AID 1224882); also: nearly all actives have a fitted effect of over 35% in size; also: potency is read from the fitted curve at half-maximal effect
Procedure, shortened: (§2)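 Fluorescent DNA-binding dye, 600 HepG2 cells/well, 5 h preincubation then compound in DMSO; same plates read at 0–40 h, 37 C.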

[3] = A CellTox Green Cytotoxicity Assay to monitor cytotoxicity in HEK293 cells - 8 hour (AID 1224884); also: nearly all actives have a fitted effect of over 35% in size
Procedure, shortened: as §1

[4] = qHTS RealTime-Glo MT Cell Viability Assay in HEK293 cells - 24 hour (AID 1224886); also: nearly all actives have a fitted effect of over 50% in size; also: potency is read from the fitted curve at half-maximal effect; as to activity change, negative = cytotoxicity: top concentration of the series differs between compounds
Procedure, shortened: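 HEK293 cells seeded with NanoLuc/prosubstrate reagent, rested 5 h at 37 C, then dosed and kept at 37 C up to 40 h. Nonlytic real-time luminescence from viable cells read at 0, 8, 16, 24, 32 and 40 h.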

[5] = qHTS RealTime-Glo MT Cell Viability Assay in HEK293 cells - 8 hour (AID 1224887); also: top concentration of the series differs between compounds; nearly all actives have a fitted effect of over 50% in size
Procedure, shortened: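 Measured as luminescence from the same continuously cultured HEK293 wells at successive time points (0, 8, 16, 24, 32, 40 h) after compound addition. Reagent present from seeding; dosing at 5 h; incubation 37 C.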

[6] = A CellTox Green Cytotoxicity Assay to monitor cytotoxicity in HEK293 cells - 16 hour (AID 1224888); also: nearly all actives have a fitted effect of over 35% in size
Procedure, shortened: as §1

[7] = qHTS RealTime-Glo MT Cell Viability Assay in HepG2 cells - 0 hour (AID 1224889); also: nearly all actives have a fitted effect of over 50% in size
Procedure, shortened: (§3)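 HepG2 cells (600/well) were dispensed with RealTime-Glo reagents, incubated 5 h at 37 °C, then treated with compounds in DMSO for up to 40 h. Nonlytic NanoLuc luminescence reflecting viable cells was read at each stated time point.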

[8] = A CellTox Green Cytotoxicity Assay to monitor cytotoxicity in HepG2 cells - 8 hour (AID 1224890); also: nearly all actives have a fitted effect of over 45% in size
Procedure, shortened: as §2

[9] = qHTS assay to identify small molecule antagonists of the estrogen receptor alpha (ER-alpha) signaling pathway using the BG1 cell line in the presence of 0.1 nM 17-beta-estradiol - cell viability counter screen (AID 1259241); also: nearly all actives have a fitted effect of over 40% in size
Procedure, shortened: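 VM7Luc4E2 cells (endogenous full-length ER-alpha, 4xERE-luciferase), cultured 5 days in charcoal-stripped serum, exposed to compounds with 0.1 nM 17beta-estradiol (final) for 22 hr at 37C. Viability read in same wells as live-cell protease fluorescence after 30 min.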

[10] = qHTS assay to identify small molecule antagonists of the androgen receptor (AR) signaling pathway using the MDA cell line in the presence of 0.5 nM R1881 - cell viability counter screen (AID 1259242); also: nearly all actives have a fitted effect of over 45% in size
Procedure, shortened: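 Human breast carcinoma MDA-kb2 cells, cultured without CO2, receive compounds alongside 0.5 nM (final) R1881 agonist. After 16 hr at 37C, viability is taken as live-cell protease signal.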

[11] = qHTS assay to identify small molecule HDAC inhibitors (AID 1259364);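 also: wild-type HCT-116 cells with endogenous class I/II HDAC activity; top concentration of the series differs between compounds; nearly all actives have a fitted effect of over 45% in size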
Procedure, shortened: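 After a 2 hr compound incubation (37C, 5% CO2), HCT-116 cells seeded at 1,500/well the day before received HDAC-Glo reagent; signal read as luminescence after 30 min at room temperature.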

[12] = qHTS assay to identify small molecule HDAC inhibitors - cell viability counter screen (AID 1259365); also: series mostly up to about 92 µM; nearly all actives have a fitted effect of over 50% in size
Procedure, shortened: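 Wild-type HCT-116 cells, 1,500/well, cultured overnight, then compound-treated 2 h at 37 C. Viability measured as ATP luminescence with CellTiter-Glo after 30 min at room temperature.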

[13] = qHTS assay to identify small molecule agonists of the sonic hedgehog signaling (Shh) pathway - cell viability counter screen (AID 1259366); also: nearly all actives have a fitted effect of over 50% in size
Procedure, shortened: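 NIH/3T3-derived Gli1-Luc reporter cells, 2,000 per well, received compound after 4 h and were treated about 23 h at 37C. Viability measured in the same wells by CellTiter-Fluor fluorescence after 1 h.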

[14] = qHTS assay to identify small molecule antagonists of the sonic hedgehog signaling (Shh) pathway - cell viability counter screen (AID 1259367); also: nearly all actives have a fitted effect of over 55% in size
Procedure, shortened: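 Cytotoxicity was assessed in parallel with Shh reporter activity by measuring live-cell protease fluorescence (CellTiter-Fluor) in NIH/3T3 cells stably carrying Gli1-Luc, treated with compound under conditioned medium stimulation for 23 hr plus 1 hr reagent incubation.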

[15] = qHTS assay to identify small molecule agonists of the sonic hedgehog signaling (Shh) pathway (AID 1259368; calls by dose curve;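 also: NIH/3T3-derived 3T3Gli1-Luc cells carrying a stable Gli1-driven firefly luciferase reporter; series mostly up to about 92 µM; nearly all actives have a fitted effect of over 15% in size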)
Procedure, shortened: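 Stable NIH/3T3 Gli1-Luc reporter clone; 24 hr cpd exposure after a 4 hr settling period; luminescence endpoint.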

[16] = qHTS RealTime-Glo MT Cell Viability Assay in HepG2 cells - 16 hour (AID 1224885); also: nearly all actives have a fitted effect of over 50% in size
Procedure, shortened: as §3

[17] = A CellTox Green Cytotoxicity Assay to monitor cytotoxicity in HepG2 cells - 32 hour (AID 1224883); also: nearly all actives have a fitted effect of over 50% in size; also: potency is read from the fitted curve at half-maximal effect
Procedure, shortened: as §2

[18] = qHTS assay to identify small molecule phospholipidosis (PLD) inducers (AID 1259344; active = well fitted curve in the direction sought with a large enough effect; an effect the other way counts as inactive or inconclusive)
Procedure, shortened: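 Cells (HepG2, 900 per well) attach for 4 h, receive LipidTOX Red and compound together, incubate 24 h at 37 C, are fixed 30 min with paraformaldehyde/Hoechst, then imaged at one site per well.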

[19] = biological target: Androgen receptor (Homo sapiens) (UniProt P10275); experiment: qHTS assay to identify small molecule antagonists of the androgen receptor (AR) signaling pathway using the MDA cell line in the presence of 0.5 nM R1881 (AID 1259243); also: nearly all actives have a fitted effect of over 50% in size
Procedure, shortened: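 Cells: MDA-kb2 (MMTV-luc). Stimulus: 0.5 nM R1881. Time: 16 hr, 37C, no CO2. Detection: ONE-Glo luminescence after 30 min at RT.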

[20] = biological target: Estrogen receptor (Homo sapiens) (UniProt P03372); experiment: qHTS assay to identify small molecule antagonists of the estrogen receptor alpha (ER-alpha) signaling pathway using the BG1 cell line in the presence of 0.1 nM 17-beta-estradiol (AID 1259244); also: nearly all actives have a fitted effect of over 50% in size; also: potency is read from the fitted curve at half-maximal effect
Procedure, shortened: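 Seeding of stripped-serum-adapted VM7Luc4E2 cells, 24 h attachment, compound transfer, then 0.1 nM final 17beta-estradiol; after 22 h incubation, ONE-Glo reagent and luminescence reading.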
% is scaled to controls: 0 for no effect and ±100 for the full control effect.

Chain of Androgen receptor (Homo sapiens) (P10275 whole entry, looked up): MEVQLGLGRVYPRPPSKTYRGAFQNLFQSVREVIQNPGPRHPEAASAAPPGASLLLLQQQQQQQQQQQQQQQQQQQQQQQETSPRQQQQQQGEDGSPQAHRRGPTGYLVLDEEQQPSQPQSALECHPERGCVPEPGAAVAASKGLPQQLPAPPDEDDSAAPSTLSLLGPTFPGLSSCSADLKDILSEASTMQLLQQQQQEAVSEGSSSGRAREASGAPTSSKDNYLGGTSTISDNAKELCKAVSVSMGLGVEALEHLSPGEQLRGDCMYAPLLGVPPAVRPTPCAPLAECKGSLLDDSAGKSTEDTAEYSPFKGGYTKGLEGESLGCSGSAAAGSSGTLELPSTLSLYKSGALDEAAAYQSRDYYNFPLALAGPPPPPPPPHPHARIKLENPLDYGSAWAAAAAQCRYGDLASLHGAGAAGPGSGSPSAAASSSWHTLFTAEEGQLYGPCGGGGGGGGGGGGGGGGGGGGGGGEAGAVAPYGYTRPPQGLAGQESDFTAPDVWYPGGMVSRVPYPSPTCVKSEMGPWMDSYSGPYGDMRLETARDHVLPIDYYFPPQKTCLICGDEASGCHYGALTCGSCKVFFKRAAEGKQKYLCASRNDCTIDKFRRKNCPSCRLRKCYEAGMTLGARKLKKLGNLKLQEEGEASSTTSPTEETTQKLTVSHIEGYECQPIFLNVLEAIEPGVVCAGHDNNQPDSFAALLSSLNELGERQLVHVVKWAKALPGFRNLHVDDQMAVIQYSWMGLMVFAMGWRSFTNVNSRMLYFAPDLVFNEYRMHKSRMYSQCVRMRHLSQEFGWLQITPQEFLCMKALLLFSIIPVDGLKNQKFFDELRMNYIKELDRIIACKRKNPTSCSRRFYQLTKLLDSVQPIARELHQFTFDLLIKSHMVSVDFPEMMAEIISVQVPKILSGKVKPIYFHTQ
Chain of Estrogen receptor (Homo sapiens) (P03372 whole entry, looked up): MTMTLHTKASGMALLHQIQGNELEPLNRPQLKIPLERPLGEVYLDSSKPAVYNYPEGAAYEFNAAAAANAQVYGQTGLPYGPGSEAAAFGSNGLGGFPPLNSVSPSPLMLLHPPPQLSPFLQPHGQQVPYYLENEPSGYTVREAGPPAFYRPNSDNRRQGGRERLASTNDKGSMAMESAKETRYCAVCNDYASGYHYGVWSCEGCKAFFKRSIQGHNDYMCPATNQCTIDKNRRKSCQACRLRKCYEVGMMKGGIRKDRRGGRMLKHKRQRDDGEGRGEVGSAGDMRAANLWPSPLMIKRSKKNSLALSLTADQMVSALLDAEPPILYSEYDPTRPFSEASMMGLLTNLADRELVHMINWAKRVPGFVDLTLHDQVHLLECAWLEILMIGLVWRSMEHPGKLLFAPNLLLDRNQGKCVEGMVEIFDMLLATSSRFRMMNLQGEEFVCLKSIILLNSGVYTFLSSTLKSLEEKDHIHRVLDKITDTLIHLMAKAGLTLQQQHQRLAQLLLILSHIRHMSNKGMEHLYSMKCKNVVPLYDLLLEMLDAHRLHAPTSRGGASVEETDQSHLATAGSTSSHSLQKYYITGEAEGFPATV

O=c1c2ccccc2nnn1CCl
inactive: Potency [1] | Potency [2] | Potency [3] | Potency [4] | Potency [5] | Potency [6] | Potency [7] | Potency [8] | Potency [9] | Potency [10] | Potency [11] | outcome [12] | Potency [13] | Potency [14] | outcome [15]

CCCC[C@H]1CN(CC2CCOCC2)C(=O)OC12CCN(C1(C)CCN(C(=O)c3c(C)ncnc3C)CC1)CC2
inactive: Potency [1] | Potency [2] | Potency [3] | Potency [16] | Potency [4] | Potency [6] | Potency [8] | Potency [9] | Potency [10] | Potency [11] | Potency [14] | outcome [15]

CCCCCC/C=C/C=O
inactive: Potency [1] | Potency [2] | Potency [3] | Potency [16] | Potency [4] | Potency [5] | Potency [6] | Potency [7] | Potency [8] | Potency [10] | Potency [11] | outcome [12] | Potency [13] | Potency [14] | outcome [15]

O=S1(=O)c2cccc3cccc(c23)N1CCCN1CCN(c2ccc(F)cc2)CC1
inactive: Potency [1] | Potency [17] | Potency [3] | Potency [16] | Potency [4] | Potency [5] | Potency [6] | Potency [7] | Potency [9] | Potency [10] | Potency [18] | Potency [11] | outcome [12] | Potency [13] | Potency [14] | outcome [15]

CCCCCCc1ccc(N)cc1
inactive: Potency [1] | Potency [3] | Potency [16] | Potency [4] | Potency [6] | Potency [7] | Potency [9] | Potency [10] | Potency [19] | Potency [20] | Potency [11] | Potency [13] | Potency [14] | outcome [15]
active: Potency [17] 49 µM

CC[C@H](C)[C@@H](C(=O)O)n1sc2ccccc2c1=O
inactive: Potency [1] | Potency [2] | Potency [16] | Potency [4] | Potency [6] | Potency [7] | Potency [8] | Potency [9] | Potency [10] | Potency [20] | Potency [11] | outcome [12] | Potency [13] | Potency [14] | outcome [15]

O=C(O)[C@@H]1[C@H]2C[C@H]3c4[nH]c5ccccc5c4CCN3C[C@@H]2CC[C@@H]1O
active: Potency [2] 10.7 µM
inactive: Potency [1] | Potency [3] | Potency [16] | Potency [4] | Potency [5] | Potency [6] | Potency [7] | Potency [9] | Potency [10] | Potency [19] | Potency [20] | Potency [18] | Potency [11] | outcome [12] | Potency [13] | Potency [14] | outcome [15]

CCCCCc1ccc(N)cc1
inactive: Potency [2] | Potency [3] | Potency [16] | Potency [4] | Potency [6] | Potency [7] | Potency [9] | Potency [10] | Potency [20] | Potency [11] | outcome [12] | Potency [13] | Potency [14] | outcome [15]
active: Potency [17] 49 µM

C#CCOC(=O)[C@@H](C)Oc1ccc(Oc2ncc(Cl)cc2F)cc1
inactive: Potency [1] | Potency [16] | Potency [4] | Potency [6] | Potency [7] | Potency [8] | Potency [9] | Potency [10] | Potency [20] | Potency [11] | Potency [13] | Potency [14] | outcome [15]

NC[C@H]1O[C@H](O[C@H]2[C@H](O)[C@@H](O[C@H]3O[C@H](CO)[C@@H](O)[C@H](N)[C@H]3O)[C@H](N)C[C@@H]2N)[C@H](O)[C@@H](O)[C@@H]1O
inactive: cytotoxicity [2] 1.08% [at 6.97 µM] | cytotoxicity increase [17] 13.2% [at 6.97 µM] | cytotoxicity increase [3] 7.24% [at 6.97 µM] | activity change, negative = cytotoxic [16] 2.6% [at 6.97 µM] | activity change, negative = cytotoxicity [4] 13.6% [at 6.97 µM] | activity change [6] 6.94% [at 6.97 µM, stronger effect = higher value] | activity change, negative = cytotoxicity [7] 17.3% [at 6.97 µM] | cytotoxicity increase [8] 21.1% [at 6.97 µM] | activity change, negative = cytotoxicity [9] 2.35% [at 8.39 µM] | viability change, negative = cytotoxic [10] 1.3% [at 8.39 µM] | Potency [18] | activity change, negative = inhibition [11] -0.959% [at 8.39 µM] | activity change, negative = cytotoxicity [12] 2.31% [at 8.39 µM] | viability change, negative = cytotoxic [13] -24.3% [at 8.39 µM] | viability change, negative = cytotoxic [14] -30.1% [at 8.39 µM] | activity change [15] 1.6% [at 8.39 µM]

CN1CCC(OC(c2ccccc2)c2ccccc2)CC1
inactive: Potency [1] | Potency [3] | Potency [16] | Potency [4] | Potency [6] | Potency [7] | Potency [8] | Potency [9] | Potency [10] | Potency [20] | Potency [18] | Potency [11] | outcome [12] | Potency [13] | Potency [14] | outcome [15]

CC(=O)c1c(C)c([N+](=O)[O-])c(C(C)(C)C)c([N+](=O)[O-])c1C
inactive: Potency [1] | Potency [17] | Potency [3] | Potency [4] | Potency [6] | Potency [7] | Potency [8] | Potency [9] | Potency [10] | Potency [11] | outcome [12] | Potency [13] | Potency [14] | outcome [15]

N[C@H]1C(O)O[C@H](CO)[C@H](O)[C@@H]1O (some centres not stated)
inactive: Potency [2] | Potency [17] | Potency [3] | Potency [16] | Potency [4] | Potency [5] | Potency [6] | Potency [7] | Potency [8] | Potency [9] | Potency [10] | Potency [19] | Potency [11] | outcome [12] | Potency [13] | Potency [14] | outcome [15]

Cc1cccc(Oc2ccccc2)c1
active: Potency [4] 47.8 µM | Potency [20] 66.8 µM
inactive: Potency [1] | Potency [16] | Potency [5] | Potency [6] | Potency [7] | Potency [8] | Potency [9] | Potency [10] | Potency [11] | outcome [12] | Potency [14] | outcome [15]

Cc1cccc(OCCOc2cccc(C)c2)c1
inactive: Potency [1] | Potency [3] | Potency [16] | Potency [4] | Potency [5] | Potency [6] | Potency [7] | Potency [8] | Potency [9] | Potency [10] | Potency [20] | Potency [11] | outcome [12] | Potency [13] | Potency [14] | outcome [15]

NCc1ccccc1
inactive: Potency [2] | Potency [17] | Potency [3] | Potency [16] | Potency [4] | Potency [5] | Potency [6] | Potency [7] | Potency [8] | Potency [9] | Potency [10] | Potency [11] | outcome [12] | Potency [14] | outcome [15]
